KB-3-1 cytotox = qHTS assay for MDR1-selective chemotherapeutics: Primary screen using the parental adenocarcinoma cell KB-3-1; KB-3-1 viability, CellTiter-Glo ATP luminescence, 72 h; Potency, µM (doses to about 46.1 µM), actives largely listed as cytotoxic; hit rate 1.4% among 400,000; note: nearly all actives have a fitted effect of over 60% in size
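Cytotoxicity measured as CellTiter-Glo luminescence after 72 h at 37 C. Compound titrations were pinned onto drug-naive KB-3-1 parental adenocarcinoma cells grown in DMEM with 10% FBS, and normalized data fitted to concentration-response curves.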
HT1080NT lethal = qHTS for induction of synthetic lethality in tumor cells producing 2HG: qHTS for the HT-1080-NT fibrosarcoma cell line; HT-1080-NT fibrosarcoma viability, CellTiter-Glo ATP luminescence, 48 h; Potency, µM (highest dose often 46.1 µM), inactives show at the highest dose activity, negative = less viability, most hits filed as cytotoxic; hit rate 1.6% among 360,000;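 note: NT is the 2HG producing partner of a matched IDH1 knockdown line; 0% = DMSO-treated cells and -100% = media-only wells without cells; nearly all actives have a fitted effect of over 55% in size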
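Toxicity toward the 2HG-producing NT line was scored as %Activity, normalised to DMSO and no-cell wells, from CellTiter-Glo luminescence after 48 hours' treatment.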
DT40 TDP1 CPT = qHTS for Inhibitors of human tyrosyl-DNA phosphodiesterase 1 (TDP1): qHTS in cells in presence of CPT | chicken DT40 Tdp1-/-;hTDP1 cells + 20 nM CPT, ATP luminescence, 48 h | Potency, µM (highest dose often 46.2 µM), for inactives: at the highest dose activity change, negative = growth inhibition, hits mostly inhibitors | hit rate 12% among 420,000 | AID 686979, 2013; note: nearly all actives have a fitted effect of over 55% in size
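Chicken DT40 Tdp1-/- cells complemented with human TDP1, 400 cells/well, exposed to compounds plus 20 nM camptothecin for at least 48 h at 37 C; viability read as ATP content by CellTiter-Glo luminescence.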
TDP1 cell noCPT = qHTS for Inhibitors of human tyrosyl-DNA phosphodiesterase 1 (TDP1): qHTS in cells in absence of CPT. Potency, µM (highest dose often 46.2 µM), for inactives: top-dose activity change, negative = growth inhibition, actives largely listed as inhibitors. DT40 Tdp1-/- hTDP1 cells, no CPT, ATP luminescence, 48 h. hit rate 15% among 420,000. AID 686978, 2013; note: nearly all actives have a fitted effect of over 55% in size
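DT40 Tdp1-/-;hTDP1 cells, no CPT (DMSO vehicle only), 400 cells/well; compounds pin-transferred; ≥48 hr, 37 °C; CellTiter-Glo 30 min RT dark, luminescence read.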
KB-V1 MDR tox = qHTS assay for MDR1-selective chemotherapeutics: Primary screen using the drug-selected MDR subline cells KB-V1. KB-V1 MDR cells viability, CellTiter-Glo, 72 h. Potency, µM (titrated, usually from 46.1 µM), hits mostly cytotoxic. hit rate 3.4% among 400,000; note: nearly all actives have a fitted effect of over 60% in size
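KB-V1 MDR subline cells in DMEM (phenol-red free, 10% FBS) exposed to compounds in qHTS concentration series for 72 h at 37 degrees C. Viability read by CellTiter-Glo luminescence; concentration-effect curves fitted after normalization and correction.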
HT1080 IDH1KD tx = qHTS for induction of synthetic lethality in tumor cells producing 2HG: qHTS for the HT-1080-IDH1KD cell line; HT-1080 IDH1 knockdown viability, ATP luminescence, 48 h; Potency, µM (highest dose often 46.1 µM), without a hit: at the highest dose activity, negative = toxicity, actives largely listed as cytotoxic; hit rate 2% among 360,000;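 note: 0% = DMSO wells and -100% = cell-free medium wells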
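Viability of IDH1-knockdown HT-1080 fibrosarcoma cells was assessed by CellTiter-Glo after 48 h at 37 °C with titrated compound; concentration-effect curves were classified by fit quality and response size.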
An asterisk follows results filed as active; [ ] = dose if it differs, or a comment. Hits are enriched below; roughly 19% of the tested compounds scored in any of these assays. Calls come from the whole dose curve; as a rule, active = well fitted curve in the direction sought with a large enough effect; inconclusive = small, poorly fitted or top-dose-only effect, or another doubt; inactive = no such curve, though single readings can be large; an effect the other way counts as inactive or inconclusive. Unless noted, % is set by controls: 0 for no effect and ±100 for the full control effect; potency is the fitted concentration of half-maximal effect.

O=C(NNC(=O)c1cccc(Cl)c1)NNC(=O)c1cccc(Cl)c1 was read as KB-3-1 cytotox inactive, HT1080NT lethal -2.0%, DT40 TDP1 CPT -0.3%, TDP1 cell noCPT -9.5%, KB-V1 MDR tox inactive and HT1080 IDH1KD tx inconclusive.
Screening O=C(NC1CCCCCC1)C1CCN(c2nc3ccccc3o2)CC1 returned KB-3-1 cytotox inactive, HT1080NT lethal -0.6%, DT40 TDP1 CPT inconclusive, TDP1 cell noCPT 16.4µM*, KB-V1 MDR tox inconclusive and HT1080 IDH1KD tx 7.7%.
Cc1cc(C)c2[nH]c(=O)c(C(c3nnnn3Cc3ccc4c(c3)OCO4)N3CCC(C)CC3)cc2c1 (centres undefined) was read as KB-3-1 cytotox inactive, HT1080NT lethal 15.7%, DT40 TDP1 CPT inconclusive, TDP1 cell noCPT 16.4µM*, KB-V1 MDR tox inactive and HT1080 IDH1KD tx 12.3%.
Screening Cc1ccc(-c2nc(C)c(CCNC(=O)C(=O)Nc3ccc(C)c(Cl)c3)s2)cc1 returned KB-3-1 cytotox inactive and KB-V1 MDR tox inactive.
For CN(C)/C=N/c1ncc(-c2ncc(C(F)(F)F)cc2Cl)cn1 the results were KB-3-1 cytotox inconclusive, HT1080NT lethal 14.6%, DT40 TDP1 CPT 7.2%, TDP1 cell noCPT -8.3%, KB-V1 MDR tox 10.3µM* and HT1080 IDH1KD tx 11.7%.
O=C(O)/C=C1\CCCc2ccccc2[C@H]1O was read as DT40 TDP1 CPT -11.4% and TDP1 cell noCPT -5.6%.
For Cc1cccc2[nH]c3c(N4CC=C(c5ccc(F)cc5)CC4)ncnc3c12 the results were KB-3-1 cytotox inactive, HT1080NT lethal inconclusive, DT40 TDP1 CPT 13µM*, TDP1 cell noCPT 14.6µM*, KB-V1 MDR tox inactive and HT1080 IDH1KD tx inconclusive.
Screening COc1ccc(NC(=O)c2cc(-c3cc(F)ccc3OC)n[nH]2)c(OC)c1 returned KB-3-1 cytotox inactive, HT1080NT lethal -17.7%, DT40 TDP1 CPT 25.9µM*, TDP1 cell noCPT inconclusive, KB-V1 MDR tox inactive and HT1080 IDH1KD tx inconclusive.
`Cc1cc(C)cc(NS(=O)(=O)c2ccc3c(c2)C(C)(C)C(=O)N3C)c1` gave KB-3-1 cytotox inactive, HT1080NT lethal -2.5%, DT40 TDP1 CPT inconclusive, TDP1 cell noCPT inconclusive, KB-V1 MDR tox inactive and HT1080 IDH1KD tx -22.1%.
For Nc1c(C(=O)Nc2ccccc2)sc2nc3c(c(-c4ccco4)c12)CCC3 the results were KB-3-1 cytotox inconclusive, HT1080NT lethal -8.8%, DT40 TDP1 CPT 8.2µM*, TDP1 cell noCPT 9.2µM*, KB-V1 MDR tox inactive and HT1080 IDH1KD tx inconclusive.
CCc1c(C)[nH]n(-c2nc(-c3cccc([N+](=O)[O-])c3)cs2)c1=O was read as KB-3-1 cytotox inconclusive, HT1080NT lethal 2.4%, DT40 TDP1 CPT inconclusive, TDP1 cell noCPT inconclusive, KB-V1 MDR tox 16.4µM* and HT1080 IDH1KD tx -0.6%.
For Cn1c(=O)c2c(nc(CN3CCCCC3)n2CCCc2ccccc2)n(C)c1=O the results were KB-3-1 cytotox inactive, HT1080NT lethal -7.7%, DT40 TDP1 CPT inconclusive, TDP1 cell noCPT inconclusive, KB-V1 MDR tox inconclusive and HT1080 IDH1KD tx -1.8%.
Screening O=c1nccc(NCc2ccco2)[nH]1 returned KB-3-1 cytotox inconclusive, HT1080NT lethal -0.4%, DT40 TDP1 CPT 1.0%, TDP1 cell noCPT -7.9%, KB-V1 MDR tox inactive and HT1080 IDH1KD tx 18.3%.

Source: PubChem BioAssay (National Center for Advancing Translational Sciences (NCATS))
